Results as given in the supplement of paper PMC10849652.
The full data set covers some 7,900 targets. This sample favours those with a hit. About 0.6% of all pairs of compound and target were hits.

These targets were tested with CCN(CC)Cc1ccc2cc(COC(=O)Nc3ccc(C(=O)NO)cc3)ccc2c1 [givinostat] (assay: log2 fold change, soluble protein after heating vs DMSO (PISA); higher = thermal stabilisation; K562 cells, 10 uM, 30 min; active = over 0.2 and 3.5 SD of the protein, either way, in both replicates (recomputed)).
Procedure, shortened: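 K562 cells (2×10^6 cells/mL) were treated with 10 μM compound for 30 min, and aliquots were heated for 3 min over 48°C-58°C. Pooled aliquots were extracted in PBS with 0.5% NP-40 at 4°C, and the supernatant after 21,000xg for 90 min was measured by TMTpro 16plex LC-MS/MS with channel sums equalised. Reported thermal stability, relative to control samples and from duplicates, is a log2 fold change.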

UniProt Q14157, sequence (Q14157 whole entry, looked up): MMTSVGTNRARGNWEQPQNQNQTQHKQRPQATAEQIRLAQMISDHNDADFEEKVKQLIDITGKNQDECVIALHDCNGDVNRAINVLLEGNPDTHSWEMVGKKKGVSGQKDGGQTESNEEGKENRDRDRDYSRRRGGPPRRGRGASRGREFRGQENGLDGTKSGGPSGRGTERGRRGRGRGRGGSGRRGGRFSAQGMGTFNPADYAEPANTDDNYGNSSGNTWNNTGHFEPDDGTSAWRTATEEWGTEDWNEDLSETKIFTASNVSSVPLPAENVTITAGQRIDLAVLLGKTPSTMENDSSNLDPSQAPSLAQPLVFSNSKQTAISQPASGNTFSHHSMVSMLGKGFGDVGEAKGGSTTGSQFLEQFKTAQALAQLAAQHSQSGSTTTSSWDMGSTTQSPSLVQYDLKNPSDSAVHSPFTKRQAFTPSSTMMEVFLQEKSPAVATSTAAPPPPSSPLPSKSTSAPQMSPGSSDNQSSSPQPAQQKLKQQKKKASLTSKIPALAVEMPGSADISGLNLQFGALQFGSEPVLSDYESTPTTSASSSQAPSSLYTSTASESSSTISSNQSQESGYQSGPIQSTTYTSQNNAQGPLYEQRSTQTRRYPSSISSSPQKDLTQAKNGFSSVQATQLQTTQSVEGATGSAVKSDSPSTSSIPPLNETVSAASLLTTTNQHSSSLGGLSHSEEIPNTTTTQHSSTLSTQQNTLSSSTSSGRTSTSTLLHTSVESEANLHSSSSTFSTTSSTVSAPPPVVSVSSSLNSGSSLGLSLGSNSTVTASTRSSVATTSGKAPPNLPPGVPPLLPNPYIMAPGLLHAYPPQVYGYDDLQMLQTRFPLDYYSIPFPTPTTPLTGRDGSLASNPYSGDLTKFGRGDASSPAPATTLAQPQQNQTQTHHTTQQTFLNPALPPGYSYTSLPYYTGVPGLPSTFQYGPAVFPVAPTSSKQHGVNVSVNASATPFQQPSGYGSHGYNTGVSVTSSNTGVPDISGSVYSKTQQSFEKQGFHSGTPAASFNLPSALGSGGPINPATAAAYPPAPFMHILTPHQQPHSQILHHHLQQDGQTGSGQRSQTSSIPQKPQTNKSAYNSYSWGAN
UniProt Q86Y07, sequence (Q86Y07 whole entry, looked up): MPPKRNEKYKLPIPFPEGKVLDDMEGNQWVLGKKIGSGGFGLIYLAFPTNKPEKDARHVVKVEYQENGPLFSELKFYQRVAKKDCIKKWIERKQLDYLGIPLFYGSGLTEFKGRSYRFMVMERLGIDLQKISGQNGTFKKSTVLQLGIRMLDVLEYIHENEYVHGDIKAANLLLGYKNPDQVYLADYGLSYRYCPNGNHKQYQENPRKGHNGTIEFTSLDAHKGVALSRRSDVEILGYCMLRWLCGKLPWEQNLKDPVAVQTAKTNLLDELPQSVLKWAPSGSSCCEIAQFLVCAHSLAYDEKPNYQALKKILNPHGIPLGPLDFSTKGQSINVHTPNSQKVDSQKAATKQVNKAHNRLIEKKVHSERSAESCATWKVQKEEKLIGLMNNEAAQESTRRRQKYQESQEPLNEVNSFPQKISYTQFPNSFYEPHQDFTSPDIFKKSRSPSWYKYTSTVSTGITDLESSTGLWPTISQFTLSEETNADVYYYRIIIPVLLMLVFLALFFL
UniProt O94967, sequence (O94967 whole entry, looked up): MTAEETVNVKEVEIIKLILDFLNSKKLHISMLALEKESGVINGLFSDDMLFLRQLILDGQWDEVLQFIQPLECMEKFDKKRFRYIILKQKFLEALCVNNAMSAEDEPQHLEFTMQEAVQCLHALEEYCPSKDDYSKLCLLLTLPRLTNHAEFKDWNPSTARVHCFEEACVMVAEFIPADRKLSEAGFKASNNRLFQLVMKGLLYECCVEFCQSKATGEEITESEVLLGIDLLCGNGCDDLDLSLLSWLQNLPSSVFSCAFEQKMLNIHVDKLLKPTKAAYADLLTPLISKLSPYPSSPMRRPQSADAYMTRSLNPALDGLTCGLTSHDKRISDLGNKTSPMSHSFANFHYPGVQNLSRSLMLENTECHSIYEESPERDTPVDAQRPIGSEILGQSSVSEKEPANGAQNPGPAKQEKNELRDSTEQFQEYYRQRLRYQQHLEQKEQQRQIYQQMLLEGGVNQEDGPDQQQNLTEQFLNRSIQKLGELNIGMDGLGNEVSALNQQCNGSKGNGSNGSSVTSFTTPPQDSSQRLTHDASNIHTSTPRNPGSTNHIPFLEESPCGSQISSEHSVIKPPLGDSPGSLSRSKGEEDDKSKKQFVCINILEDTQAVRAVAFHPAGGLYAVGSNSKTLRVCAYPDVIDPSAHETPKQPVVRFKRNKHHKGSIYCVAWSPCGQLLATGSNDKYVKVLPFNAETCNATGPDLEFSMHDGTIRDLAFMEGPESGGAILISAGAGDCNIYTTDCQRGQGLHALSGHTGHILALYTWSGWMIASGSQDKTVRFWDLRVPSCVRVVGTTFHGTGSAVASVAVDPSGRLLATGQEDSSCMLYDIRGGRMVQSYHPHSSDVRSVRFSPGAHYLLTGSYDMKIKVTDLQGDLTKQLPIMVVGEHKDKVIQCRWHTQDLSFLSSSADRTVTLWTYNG
UniProt Q7Z392, sequence (Q7Z392 whole entry, looked up): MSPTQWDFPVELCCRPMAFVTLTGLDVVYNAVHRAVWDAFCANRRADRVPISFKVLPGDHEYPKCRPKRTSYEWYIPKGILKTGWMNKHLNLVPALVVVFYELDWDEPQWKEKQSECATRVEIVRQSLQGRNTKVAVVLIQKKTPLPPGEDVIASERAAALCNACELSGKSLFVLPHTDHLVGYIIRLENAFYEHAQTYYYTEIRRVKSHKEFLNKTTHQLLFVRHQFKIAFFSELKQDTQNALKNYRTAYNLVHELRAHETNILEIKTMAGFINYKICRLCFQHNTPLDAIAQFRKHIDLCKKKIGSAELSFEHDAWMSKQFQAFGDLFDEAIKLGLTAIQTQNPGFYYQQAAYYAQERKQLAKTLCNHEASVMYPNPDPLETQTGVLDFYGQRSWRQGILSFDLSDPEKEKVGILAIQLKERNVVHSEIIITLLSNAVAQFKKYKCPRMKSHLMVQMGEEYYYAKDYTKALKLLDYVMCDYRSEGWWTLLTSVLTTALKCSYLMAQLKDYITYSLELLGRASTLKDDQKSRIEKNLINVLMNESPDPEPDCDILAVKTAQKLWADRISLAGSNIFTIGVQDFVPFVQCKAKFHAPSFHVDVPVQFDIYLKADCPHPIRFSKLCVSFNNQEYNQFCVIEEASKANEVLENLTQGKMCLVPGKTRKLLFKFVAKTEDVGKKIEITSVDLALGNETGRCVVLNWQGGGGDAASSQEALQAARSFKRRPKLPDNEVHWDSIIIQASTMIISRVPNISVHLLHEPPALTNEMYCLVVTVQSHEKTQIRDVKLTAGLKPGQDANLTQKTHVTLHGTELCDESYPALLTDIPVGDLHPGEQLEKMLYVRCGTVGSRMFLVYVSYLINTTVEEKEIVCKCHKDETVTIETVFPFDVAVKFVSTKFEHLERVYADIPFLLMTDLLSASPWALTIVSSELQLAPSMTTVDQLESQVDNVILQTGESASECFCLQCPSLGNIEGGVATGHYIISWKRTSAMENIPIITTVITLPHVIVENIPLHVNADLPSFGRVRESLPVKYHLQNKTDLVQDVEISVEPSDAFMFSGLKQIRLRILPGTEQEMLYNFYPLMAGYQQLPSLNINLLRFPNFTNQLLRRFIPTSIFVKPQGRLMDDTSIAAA
UniProt O75717, sequence (O75717 whole entry, looked up): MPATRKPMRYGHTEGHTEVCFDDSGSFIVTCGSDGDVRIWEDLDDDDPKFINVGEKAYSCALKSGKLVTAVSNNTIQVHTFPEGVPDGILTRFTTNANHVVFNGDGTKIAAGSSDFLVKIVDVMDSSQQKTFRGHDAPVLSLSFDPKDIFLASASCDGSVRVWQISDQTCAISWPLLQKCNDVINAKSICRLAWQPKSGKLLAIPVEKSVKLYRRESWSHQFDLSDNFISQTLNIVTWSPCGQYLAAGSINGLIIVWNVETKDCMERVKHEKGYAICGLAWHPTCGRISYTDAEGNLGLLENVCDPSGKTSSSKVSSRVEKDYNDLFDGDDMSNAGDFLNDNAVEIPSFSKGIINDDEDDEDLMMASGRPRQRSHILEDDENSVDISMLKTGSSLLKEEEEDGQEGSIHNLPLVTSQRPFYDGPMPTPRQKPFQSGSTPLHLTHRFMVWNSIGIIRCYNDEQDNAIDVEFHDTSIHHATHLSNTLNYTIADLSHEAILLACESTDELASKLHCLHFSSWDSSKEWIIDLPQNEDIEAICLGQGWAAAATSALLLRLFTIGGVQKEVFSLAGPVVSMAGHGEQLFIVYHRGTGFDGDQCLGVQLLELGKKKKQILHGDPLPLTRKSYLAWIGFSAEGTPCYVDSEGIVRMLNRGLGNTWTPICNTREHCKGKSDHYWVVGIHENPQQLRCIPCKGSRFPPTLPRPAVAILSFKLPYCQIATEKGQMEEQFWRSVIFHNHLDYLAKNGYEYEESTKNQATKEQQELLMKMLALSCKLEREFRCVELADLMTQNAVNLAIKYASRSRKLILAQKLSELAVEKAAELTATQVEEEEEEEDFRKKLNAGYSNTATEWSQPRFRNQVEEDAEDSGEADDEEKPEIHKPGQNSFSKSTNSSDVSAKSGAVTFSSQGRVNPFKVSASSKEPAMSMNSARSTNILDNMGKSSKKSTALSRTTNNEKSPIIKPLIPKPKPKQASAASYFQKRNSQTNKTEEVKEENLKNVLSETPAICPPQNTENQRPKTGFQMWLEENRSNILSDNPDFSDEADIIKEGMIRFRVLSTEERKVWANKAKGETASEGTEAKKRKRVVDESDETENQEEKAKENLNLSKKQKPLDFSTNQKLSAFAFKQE
UniProt O00258, sequence (O00258 whole entry, looked up): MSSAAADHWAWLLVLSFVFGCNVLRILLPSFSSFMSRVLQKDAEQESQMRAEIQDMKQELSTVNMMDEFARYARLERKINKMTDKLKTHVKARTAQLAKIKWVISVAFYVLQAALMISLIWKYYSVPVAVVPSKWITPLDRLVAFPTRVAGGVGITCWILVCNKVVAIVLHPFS
UniProt Q8N4H5, sequence (Q8N4H5 whole entry, looked up): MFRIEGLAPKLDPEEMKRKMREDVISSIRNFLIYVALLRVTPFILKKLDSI

Target | log2 fold change
WDHD1 (UniProt O75717) | 0.053 (inactive)
TOMM5 isoform 2 (UniProt Q8N4H5) | -0.029 (inactive)
WDR41 (UniProt Q9HAD4) | -0.04 (inactive)
XPO5 (UniProt Q9HAV4) | -0.029 (inactive)
VARS2, A0A0G2JL52 | -0.015 (inactive)
WNK1 isoform 7 (UniProt Q9H4A3) | 0.03 (inactive)
TRIM28 (UniProt Q13263) | 0.039 (inactive)
WRB (UniProt O00258) | 0.032 (inactive)
UBR2 (UniProt Q8IWV8) | 0.192 (inactive)
UBE2S (UniProt Q16763) | 0.044 (inactive)
VPS13B (UniProt Q7Z7G8) | 0.002 (inactive)
TRMT10C (UniProt Q7L0Y3) | -0.022 (inactive)
XPNPEP3 (UniProt Q9NQH7) | -0.218 (inactive)
TMEM189-UBE2V1 (UniProt I3L0A0) | 0.024 (inactive)
USP15 (UniProt Q9Y4E8) | 0.025 (inactive)
VWA8 (UniProt A3KMH1) | 0.025 (inactive)
TUBAL3 (UniProt A6NHL2) | 0.006 (inactive)
XPO1 (UniProt O14980) | 0.024 (inactive)

Target | log2 fold change
U2AF2 (UniProt P26368) | 0.002 (inactive)
WDR47 (UniProt O94967) | 0.004 (inactive)
U2AF1 isoform 2 (UniProt Q01081) | 0.022 (inactive)
XPNPEP1 isoform 3 (UniProt Q9NQW7) | 0.042 (inactive)
UBA1 (UniProt P22314) | 0.074 (inactive)
WDR4 (UniProt P57081) | -0.026 (inactive)
VPS35L (UniProt Q7Z3J2) | 0.03 (inactive)
UBA6 | 0.015 (inactive)
UQCR10 (UniProt Q9UDW1) | -0.05 (inactive)
TRAPPC11 (UniProt Q7Z392) | 0.037 (inactive)
TXN2 (UniProt Q99757) | -0.046 (inactive)
UBAP2L isoform 1 (UniProt Q14157) | -0.261 (active)
TMEM208 (UniProt Q9BTX3) | 0.097 (inactive)
UBAP2L isoform 5 (UniProt Q14157) | 0.011 (inactive)
TXNIP (UniProt Q9H3M7) | -0.06 (inactive)
VRK2 (UniProt Q86Y07) | 0.03 (inactive)
WDR61 (UniProt Q9GZS3) | 0.026 (inactive)
USP48 isoform 8 (UniProt Q86UV5) | 0.144 (inactive)
